Assay results: PubChem BioAssay (NCATS)
Inconclusive results are not listed. Calls of active or inactive are those of the source. Calls come from the whole dose curve; as a rule, active = well fitted inhibition curve with a large enough effect; inconclusive = small, poorly fitted or top-dose-only effect; inactive = no such curve, though single readings can be large or run the other way.

The compounds below were run against Rap guanine nucleotide exchange factor 4 (Homo sapiens) (UniProt Q8WZA2) (assay: Confirmatory qHTS for antagonist of cAMP-regulated guanine nucleotide exchange factor 4 (EPAC2) (AID 1645885; note: nearly all actives have a fitted effect of over 25% in size)). Conditions: EPAC2 Rap1B-BODIPY-GDP exchange fluorescence, biochemical; series mostly up to 12.7 µM; activity change, negative = inhibition: at the top concentration.
Rap guanine nucleotide exchange factor 4 (Homo sapiens), sequence (Q8WZA2 whole entry, looked up): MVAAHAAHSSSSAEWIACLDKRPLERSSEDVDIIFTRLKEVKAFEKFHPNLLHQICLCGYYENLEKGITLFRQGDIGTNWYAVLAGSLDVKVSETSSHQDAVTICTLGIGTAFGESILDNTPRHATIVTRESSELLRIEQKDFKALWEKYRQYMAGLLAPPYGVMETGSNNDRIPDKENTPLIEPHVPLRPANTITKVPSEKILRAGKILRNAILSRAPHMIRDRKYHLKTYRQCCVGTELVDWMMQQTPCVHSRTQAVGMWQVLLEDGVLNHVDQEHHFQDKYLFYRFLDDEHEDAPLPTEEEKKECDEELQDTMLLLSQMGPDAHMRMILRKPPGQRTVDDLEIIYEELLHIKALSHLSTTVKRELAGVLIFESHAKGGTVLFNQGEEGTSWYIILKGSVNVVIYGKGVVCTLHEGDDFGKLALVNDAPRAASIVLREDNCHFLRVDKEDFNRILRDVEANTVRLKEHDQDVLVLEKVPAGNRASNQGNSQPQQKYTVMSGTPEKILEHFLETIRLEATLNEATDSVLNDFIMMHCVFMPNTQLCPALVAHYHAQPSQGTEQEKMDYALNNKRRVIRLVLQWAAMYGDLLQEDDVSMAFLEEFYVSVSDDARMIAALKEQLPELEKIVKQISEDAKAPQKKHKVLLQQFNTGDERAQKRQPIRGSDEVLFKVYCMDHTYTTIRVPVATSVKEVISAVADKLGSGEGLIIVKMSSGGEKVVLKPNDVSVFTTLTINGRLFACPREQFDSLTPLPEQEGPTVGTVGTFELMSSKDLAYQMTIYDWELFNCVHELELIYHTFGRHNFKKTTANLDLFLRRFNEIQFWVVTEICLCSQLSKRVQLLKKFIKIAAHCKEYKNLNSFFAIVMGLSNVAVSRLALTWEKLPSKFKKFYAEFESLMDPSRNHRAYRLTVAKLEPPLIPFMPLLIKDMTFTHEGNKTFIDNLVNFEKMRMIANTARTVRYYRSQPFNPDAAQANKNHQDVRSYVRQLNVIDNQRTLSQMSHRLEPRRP
% is set by controls: 0 for no effect and ±100 for the full control effect; potency is the fitted concentration of half-maximal effect.

Activity change, negative = inhibition, inactive:
CC[C@H]1c2[nH]c3ccc(C(C)C)cc3c2[C@@H]2CCN3C(=O)CCC[C@H]1[C@H]23 -9.81% [at 114 µM]
COc1ccc(SC[C@H](C)CN2CC[C@H](C)CCC2=O)cc1 -35.8% [at 114 µM]
N#Cc1cc(NC(=O)c2ccc(Cl)cc2)ccc1Sc1ccccc1 -14.8% [at 114 µM]
COc1ccc(C(C[N+](=O)[O-])c2c(C)cc3ccccn23)c(OC)c1 (stereo unspecified) -0.89%
C1=Cc2ccccc2/C1=C\c1ccc2c(c1)OCO2 -24.1% [at 114 µM]
CCOC(=O)C1=CCN(S(=O)(=O)c2ccc(C)cc2)C1c1cccs1 (stereo unspecified) -8.43%
CC(C(=O)Nc1ccccc1C(F)(F)F)n1nc(-c2ccccc2)c2c(c1=O)CCCC2 (stereo unspecified) 4.86%
CCCCCn1c(C)c2c(OCC)cccc(=O)c2c1C 6.52%
C(=C\c1nccc2ccccc12)/c1ccc(N2CCOCC2)cc1 -13.8% [at 114 µM]
CCOC(=O)[C@H](CCc1ccccc1)N[C@@H](C)C(=O)N1[C@@H](C(=O)O)C[C@@H]2CCC[C@@H]21 5.38% [at 62.5 µM]
O=C(NCc1ccc(F)cc1)c1ccc2c(=O)n3c(nc2c1)CCCCC3 80.5% [at 114 µM]
Cc1ccc(C)c(N2CCN(C(=O)CCc3nc(-c4ccc(Cl)cc4)no3)CC2)c1 -27.4% [at 114 µM]

outcome, inactive:
COc1ccc(NC(=O)Cn2c(SCc3cc(C)ccc3C)nc3ccncc32)c(OC)c1OC inactive [at 12.7 µM]
CN(C)CCNC(=O)c1cccc(-c2cnc3c(NC=O)cc(-c4cccc(C(F)(F)F)c4)cn23)c1

Potency, active:
C#C[C@]1(OC(C)=O)CCC2C3CCC4=CC(=O)CC[C@@H]4C3CC[C@@]21C (stereo partly specified) 39.3 µM
COc1ccc(-c2nc3cc(C)ccc3cc2CN(C(=O)c2cccs2)C2CC2)cc1OC 49.4 µM
COc1cc(C(=O)N(Cc2cc3ccc(C)cc3nc2N(C)C)C2CC2)cc(OC)c1OC 17.5 µM
CCN(CC)c1ccc2cc(-c3nc(-c4ccccc4F)no3)c(=O)oc2c1 4.78 µM
COc1cccc(C(=O)N(Cc2cc3ccc(C)cc3nc2N(C)C)C2CC2)c1OC 17.5 µM
COc1cccc(-c2nc3cc(SC)ccc3cc2CN(C(=O)c2sccc2C)C2CC2)c1 31.2 µM
CC(C)C[C@@H](COc1ccccc1)N1CCN(Cc2ccccc2)CCC1=O 62.2 µM
